In PMC12136788:
Changes are numbered by the printed parent chain. Whole data set: some 24,000 sequences, median “enrichment r” near 0.99, cut for the highest 2% near 3.7. The list comes from a sample in which the highest values are over-represented; it also holds similar and randomly drawn sequences.

T1: UNK ZnF1-3 (human, UniProt Q9C0B0 31-174)
T1 sequence: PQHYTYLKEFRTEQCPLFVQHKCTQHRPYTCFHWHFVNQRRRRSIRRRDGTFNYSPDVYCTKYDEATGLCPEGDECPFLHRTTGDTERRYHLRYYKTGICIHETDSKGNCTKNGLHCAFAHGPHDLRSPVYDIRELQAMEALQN

B1: chr14:76904540:76904541:+_ENSMUSG00000022010_ENSMUST00000022587|mus_mus|FALSE|FALSE (ssRNA)
RNA: GGGAGUUCUACAGUCCGACGAUCAAAGAAAUGGAAAAAUGUCUCAGUUGGUAAACUCCUAGAUCCAUCGCCACUGGUCUACACCAUUGGGAUUUCAUGCAAUUGCAGCCAAAUUAAAAAAACAGCCCCGUGGAAAAAAAAGAGCAACAGAGGAUUGAGCAUCA
B2: chr1:88750987:88750988:+_ENSMUSG00000053333_ENSMUST00000065694|mus_mus|FALSE|FALSE (ssRNA)
RNA: GGGAGUUCUACAGUCCGACGAUCUGAUAAGCCUCUUGUGUCCUGUGGUAUGGGGGUGUUCUCAUCUUUCAUAACUGGAGUACUAGAAUCUUCUUUUCCUCUGUCAGGAGUAGAGAUUGACAAUUUCUUAACACCAUCAACCAGCAACAGAGGAUUGAGCAUCA
B3: chr18:33744517:33744518:+_ENSG00000134759_ENST00000351393|hu_hu|motif|central (ssRNA)
RNA: GGGAGUUCUACAGUCCGACGAUCUAAGAACUUCUCAUUAGGUGAGAAGGCCAUCUGCGUGACUGUCAAACUGUGGAAAACGGAAUUCUGCACCUGUUUCCAAGAUGUAGUGUUCCAAAGAAUGAUAGCUGCAUGCUCUUUCUUCAACAGAGGAUUGAGCAUCA
B4: chr4:115894766:115894767:+_ENSMUSG00000028698_ENSMUST00000030464|mus_hu|mus_mus_mus_hu_True|38_38 (ssRNA)
RNA: GGGAGUUCUACAGUCCGACGAUCUUCCACACGGAAAUGUACUUCGGGUUUUCCAACGGCCAGUACCAGUCCGGCCAAACUACCCGAACAGGGUCCUGUCCUCCUCUCCUACAGAACACAACAAAAUGCCCCCGAACUUUCAAGCAACAGAGGAUUGAGCAUCA
B5: chr14:31813938:31813939:-_ENSMUSG00000021917_ENSMUST00000162092|perfect_dup|motif|central (ssRNA)
RNA: GGGAGUUCUACAGUCCGACGAUCAACUAUGUAGACAGUCCACCCAAACUGUUCAGCCACGUACCCGUAGAUAAACCCAACGGUUGCAGAAAAAAGAAUGAUCCCCUGAAACAUCUGUUCAGCUAGUUUCUGCCCCUUGUAAUCCAACAGAGGAUUGAGCAUCA
B6: chr2:25965407:25965408:-_ENSG00000143970_ENST00000336112|hu_mus|FALSE|FALSE (ssRNA)
RNA: GGGAGUUCUACAGUCCGACGAUCAUGUGCUGCCGGAAUAAAAUCUCUAGGCAGGCUCUUUUCAUCAGAUGCUUGGCCUCUAGAGAAUAUGUAAUUCUCCUGGCCUAAAGUGGUUUGCUCACUCACUGGUGCCUCAGUCUUACCCAACAGAGGAUUGAGCAUCA
B7: chr2:153237265:153237266:-_ENSMUSG00000061411_ENSMUST00000109784|mus_mus|mus_mus_mus_hu_False|8_18 (ssRNA)
RNA: GGGAGUUCUACAGUCCGACGAUCAAAAAAAAAAAAAAAAAAGUGUCCUUGUGCCCAAAGUCUCAGGUGCUUGGAGUGUGGCUAGAAACAGCUCUUUUGGAUCCCACCUCUUUCAAAAAACAGUGUACCAACUGGUGGAGGCAGCAACAGAGGAUUGAGCAUCA
B8: chr2:153237265:153237266:-_ENSMUSG00000061411_ENSMUST00000109784|mus_hu|motif|central (ssRNA)
RNA: GGGAGUUCUACAGUCCGACGAUCAAAAAAAAAAAAAAAAAAGUGUCCUUGUGCCCAAAGUCUCAGGUGCUUGGAGUGUGGCGGGAAACAGCUCUUUUGGAUCCCACCUCUUUCAAAAACAAAAUGUACCAACUGGUGAGGCAGCAACAGAGGAUUGAGCAUCA
B9: chr3:138121269:138121270:+_ENSG00000158186_ENST00000289104|hu_hu|FALSE|FALSE (ssRNA)
RNA: GGGAGUUCUACAGUCCGACGAUCCAGGUGGCUUCCUUGUCUCUUUGAGAGGUGGGAAAGCCCGUGCCCUCUGGGCAAAGCCAGACCCUGUCUGCUCCCUGCCCACCUGCCCUUCUCCCUUCCUGUACCAAGUCCUUGGGCCAACAACAGAGGAUUGAGCAUCA
B10: chr2:153237265:153237266:-_ENSMUSG00000061411_ENSMUST00000109784|mus_mus|mus_mus_mus_hu_False|1_58 (ssRNA)
RNA: B8 RNA with U78C, G79A, G82U, G83A, G137A, A138G, G140C, C141A, A142G
B11: chr2:153237265:153237266:-_ENSMUSG00000061411_ENSMUST00000109784|mus_mus|mus_mus_mus_hu_False|1_78 (ssRNA)
RNA: B8 RNA with G66A, G82U, G83A, G137A, A138G, G140C, C141A, A142G
B12: chr10:70731730:70731731:+_ENSG00000165732_ENST00000354185|hu_hu|motif|central (ssRNA)
RNA: GGGAGUUCUACAGUCCGACGAUCAACCUCAGGGAUGUCUAACCCACGUGCAGCAACAUUGGUUGCCACCAAAACUCCAAAACGGCCAUUUCUAAAACCUUUCAGGGUGAUUUCCCUUUGCUUCUGUGGAAUGUCUCCAUGCAACAACAGAGGAUUGAGCAUCA
B13: chr2:209110096:209110097:-_ENSG00000138413_ENST00000345146|hu_hu|FALSE|FALSE (ssRNA)
RNA: GGGAGUUCUACAGUCCGACGAUCUUCUUCAAAGUUAUGUACCAGGUAUGUCACCUUUUGGGUUCCGUCACUUGGUGUGUAGGUUAUCUCUACUUUUCCAGGCCCAGGAACAACAAAAUCAGUUGCUCUGUAUUGAUCCCCAUACAACAGAGGAUUGAGCAUCA
B14: chr7:72892646:72892647:-_ENSG00000009954_ENST00000339594|hu_hu|FALSE|FALSE (ssRNA)
RNA: GGGAGUUCUACAGUCCGACGAUCCUUGUCACUGUGCUUCCCUGGUUUCUUGGCAGGUGGGCCUUUUUUAGGAAUGUGAAAGUUAGUGUGCAGCUUAUUGGGCGACAUCAUCUUCAUCAUUUCUUCUAGAUGUUCUUCAGGAGACAACAGAGGAUUGAGCAUCA
B15: chr11:6247107:6247108:+_ENSMUSG00000020456_ENSMUST00000003461|mus_mus|FALSE|FALSE (ssRNA)
RNA: GGGAGUUCUACAGUCCGACGAUCAAACAUAGGUUCGUCCAUCUCAUUGUGGCCAUUUCGUCGAUAACACACCAGAUCAACUACAACAUCCUUGUGGAAGGUGUUUCUCCACUCAGCUGCCACCUUGCAUACAUACAUGACAGCCAACAGAGGAUUGAGCAUCA
B16: chr15:76911001:76911002:-_ENSMUSG00000033565_ENSMUST00000166610|mus_hu|motif|central (ssRNA)
RNA: GGGAGUUCUACAGUCCGACGAUCAAGAGCAUGACAAAAUAAAAACACACAAAUUUACGUCUGAUGUUCACCUUGCCCACGGUUUUUUUUUCCUAUCUUAAAACAGUGCAAACAGGUAACUUAUGCUUUUAAAACACCACGACCCAACAGAGGAUUGAGCAUCA
B17: chr17:17165348:17165349:-_ENSG00000141030_ENST00000268717|hu_mus|motif|central (ssRNA)
RNA: GGGAGUUCUACAGUCCGACGAUCUAUUUGAGAGGUGUAUUUAGGCAGCUGUUGUACUUUGCCAAGUAAUAUCAAAGACACGGGAAUAUACUUUUUAUAUGAUUCCAACAUGAUAUGGCUGACGGCCAUGGCAGGAGUAGUUAUCAACAGAGGAUUGAGCAUCA
B18: chr8:74858975:74858976:-_ENSG00000154582_ENST00000284811|hu_mus|hu_hu_hu_mus_True|8_48 (ssRNA)
RNA: GGGAGUUCUACAGUCCGACGAUCGACCUUGUAGGUAAAAUACAUGCACACUUUUGAUAGCACAUGUGAGGGGAUCUCUCUAAAAUUGACCUCAUUGGUUUCAUUCUCAGCAAACUGACCUGGACCACUCAACAUGGCCUUUAUCAACAGAGGAUUGAGCAUCA
B19: chr2:48026839:48026840:+_ENSG00000116062_ENST00000540021|hu_hu|hu_hu_hu_mus_False|48_88 (ssRNA)
RNA: GGGAGUUCUACAGUCCGACGAUCAUAGUGAGCCACUAGCGUCCUAAAUCUCGAACAGUGGCGGUCAUCCGAAAACUGGCCGAUGAAAAACUUUCCCAGUGAAGUGUCCACAAAGCAAACACCAUACACACGAGUGUGACCAGACAACAGAGGAUUGAGCAUCA
B20: chr11:86535762:86535763:-_ENSMUSG00000047126_ENSMUST00000103186|mus_hu|FALSE|FALSE (ssRNA)
RNA: GGGAGUUCUACAGUCCGACGAUCUGCAAAGCACUGAAUGACUUUAUUUGGGACGUUAGCCCUUAGGUACACACUAAGUGCCAAUGUAGGGUCCACAGAUUUCACAAGAUCACCCAGUUCUUCAGAACAUUCCAGCUUAUCUUCCAACAGAGGAUUGAGCAUCA
B21: chr7:118226368:118226369:-_ENSMUSG00000005610_ENSMUST00000162415|mus_hu|FALSE|FALSE (ssRNA)
RNA: GGGAGUUCUACAGUCCGACGAUCCAGCAGCUGCCACCGCAGCUGCCUCCUCAGGAUCCGGUCGUCGGGGAUAGGGAAGGGAGGGGAAAGGGGAACGGAAAACAAAAAAAAGGGGGAGGGAAGGGGGAGGAAGGAGUCGGGGACCAACAGAGGAUUGAGCAUCA
B22: chr19:8913615:8913616:-_ENSMUSG00000071658_ENSMUST00000096259|mus_hu|mus_mus_mus_hu_False|18_18 (ssRNA)
RNA: GGGAGUUCUACAGUCCGACGAUCAGGGUACCAAAACCUUCUGCCUGAAAUGGGUGCCCCACCCAGUAGGGAGUUGCAGCUGAAAGUAUCUGAUGCAGAAGCAGUGACUAUACGAAAGGUCACUAGAGGGGAGGGCCAGGCCAGCAACAGAGGAUUGAGCAUCA

Molecular target: T1, UNK ZnF1-3
Experiment: nsRBNS (natural sequence RNA bind-n-seq); RBNS binding buffer (assumed for nsRBNS): 25 mM Tris pH 7.5, 150 mM KCl, 3 mM MgCl2, 0.01% Triton X-100, 500 ug/ml BSA, 20 U/ml SUPERase-In, 4 C; UNK is unkempt and MSI1 is Musashi-1; names of the RNAs are library labels; protein concentration not given here; high values mean tight binding

Binder	binding signal [enrichment R]
B1	3.35
B2	0.857
B3	0.574
B4	0.864
B5	1.33
B6	0.767
B7	5.27
B8	5.88
B9	0.645
B10	7.14
B11	8.18
B12	0.937
B13	0.472
B14	0.485
B15	0.764
B16	1.59
B17	1.03
B18	0.645
B19	1.19
B20	0.581
B21	1.19
B22	1.83
